Screens from PubChem.
M1 antag = human M1 muscarinic receptor antagonists, primary screen, CHO-K1 cells, Fluo-8 calcium fluorescence, 1536-well. inhibition, % at 3 µM. hit rate 1.3% among 360,000. CHO-K1 hM1, ACh EC80 antagonist;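 active = percent inhibition above its own plate's cutoff, namely the mean of that plate's compound wells plus 3 SD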;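 also: peak over basal fluorescence ratio during 140 s after agonist addition; 0% = ACh EC80 plus DMSO and 100% = DMSO alone without agonist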
Target sequence (P11229 whole entry, looked up): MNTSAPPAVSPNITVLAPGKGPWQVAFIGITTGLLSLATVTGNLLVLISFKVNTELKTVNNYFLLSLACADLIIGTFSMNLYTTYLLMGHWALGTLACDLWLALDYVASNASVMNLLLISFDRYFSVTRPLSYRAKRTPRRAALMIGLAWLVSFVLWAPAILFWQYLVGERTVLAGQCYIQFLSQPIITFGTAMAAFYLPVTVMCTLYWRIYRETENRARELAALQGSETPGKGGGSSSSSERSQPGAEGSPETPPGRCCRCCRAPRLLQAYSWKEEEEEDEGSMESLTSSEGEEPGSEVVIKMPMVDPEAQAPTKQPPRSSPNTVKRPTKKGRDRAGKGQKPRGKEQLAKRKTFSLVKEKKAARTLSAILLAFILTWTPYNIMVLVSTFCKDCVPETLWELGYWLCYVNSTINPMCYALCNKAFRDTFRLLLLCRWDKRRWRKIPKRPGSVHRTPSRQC
M1 PAM parental = nonselective calcium activators in parental CHO-K1 cells, primary screen, counter-screen for M1 PAM project, cell-based, Fluo-8 calcium fluorescence, full deck, 1536-well; AID 602247, 2012; activation, % at 3 µM; ATP EC20; 0% at ATP EC20, 100% at ATP max; hit rate 0.02% among 360,000;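 active = activation above the run cutoff, the mean activation of all test compounds plus 3 SD, cut at about 40% in these data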;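 also: peak over basal fluorescence ratio in a 140 s read after ATP addition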
M1 PAM = human M1 muscarinic receptor positive allosteric modulators, primary screen, CHO-K1 cells, Fluo-8 calcium fluorescence, 1536-well; Muscarinic acetylcholine receptor M1 (Homo sapiens), P11229; CHO-K1 hM1, ACh EC20; 0% = ACh EC20, 100% = maximal ACh; activation, % at 3 µM; hit rate 0.088% among 360,000; in the data active = activation above about 19%, passing the limit was not always enough
M1 ag parental = counter-screen for M1 agonists: effect in parental CHO-K1 cells. activation, % at 3 µM. Fluo-8 calcium fluorescence; scaled to maximal ATP response, vehicle zero. hit rate 0.48% among 360,000; in the data active = activation above about 15%;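 also: untransfected CHO-K1 host cells lacking M1 receptor as counterscreen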
CHO-K1 Ca antag = nonselective inhibitor or artifact in parental CHO-K1 cells. ATP-induced calcium, Fluo-8 fluorescence. inhibition, % at 3 µM. hit rate 0.6% among 360,000;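 active = inhibition above a per-plate cutoff, the plate's mean sample inhibition plus 3 SD, cut at about 24% in these data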;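 also: 0% = DMSO plus EC80 ATP and 100% = DMSO alone without ATP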
CHRM1 agonist = human M1 muscarinic receptor agonists, primary screen, Fluo-8 calcium fluorescence, CHO-K1 cells, HTS | Muscarinic acetylcholine receptor M1 (Homo sapiens), P11229 | CHO-K1 hM1, agonist mode; 0% DMSO, 100% acetylcholine EC100 | activation, % at 3 µM | hit rate 0.33% among 360,000;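 active = activation above the run's mean compound activation plus 3 SD, cut at about 16% in these data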;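 also: peak over basal fluorescence ratio within a 140 s kinetic read after compound addition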
Active calls of the source: *. Only some compounds are listed: those with a hit (about 2.4% of all), similar ones and a draw of the others.

SMILES | M1 antag | M1 PAM parental | M1 PAM | M1 ag parental | CHO-K1 Ca antag | CHRM1 agonist
COC(=O)C1=C(c2ccccc2)C[C@@H]2CC[C@H]1N2C(=O)NCc1ccc(F)cc1 | 67* | 5 | -37 | -1 | -7 | -13
COCCNC(=O)N1[C@H]2CC[C@@H]1C(C(=O)OC)=C(c1ccc(OC(F)(F)F)cc1)C2 | -1 | -10 | 6 | 0 | -3 | -10
CCC1(C)OC(c2ccccc2)=C/C(=C/C=C2C(=O)NC(=O)NC2=O)O1 (configuration not stated) | 21 | 2 | -6 | 14 | 13 | 23*
N#C/C=C/C#N | 0 | 6 | 4 | 0 | 12 | -1
COC(=O)[C@@H]1C[C@@]1(C)[C@@H](NP(=O)(c1ccccc1)c1ccccc1)c1ccccc1 | -6 | 23 | 12 | 0 | -18 | -1
Cc1ccccc1C(O)(Cc1ccccc1)C1CN2CCC1CC2 (configuration not stated) | 98* | 20 | -26 | 1 | -9 | -6
CC(C)OP(=O)(O)NC(=O)c1ccccc1 | -9 | 3 | 8 | 0 | 0 | -3
COc1cc2c(cc1OC)[C@@H]1C(=O)c3ccc4c(c3O[C@@H]1CO2)C[C@H](C(C)C)O4 | 34 | -6 | -10 | 10 | 29* | 2
Clc1ccccc1CNC1CN2CCC1CC2 (configuration not stated) | 39* | 7 | -20 | 0 | 1 | -10
CC(CC(C#N)(c1ccccc1)c1ccccc1)N1CCOCC1 (configuration not stated) | 99* | 11 | -30 | -1 | -10 | -9
O=C(Nc1cccc(Cl)c1)N1C[C@H]2C[C@@H](C1)c1cccc(=O)n1C2 | 4 | 7 | 0 | 0 | 8 | -4
CN(C)P(=NC(=S)c1cccn1C)(N(C)C)N(C)C | 33* | 2 | -24 | 0 | -21 | -11
CCC(CO)(C(=O)OC1CC2CCC(C1)N2C)c1ccccc1 (configuration not stated) | 101* | 20 | -28 | 0 | -9 | -10
CN1C2CCC1CC(OC(=O)c1ccc(Cl)cc1)C2 (configuration not stated) | 77* | 18 | -22 | 7 | 0 | -5
CN1CN(c2ccccc2)C2(CCN(CCCSc3ccccc3NC(=O)/C=C/c3ccccc3)CC2)C1=O | 55* | -26 | -34 | 62* | 35* | 47*
CN1CCN(CCC(=O)OC2CC3CCC(C2)N3C)CC1 (configuration not stated) | -10 | -2 | -3 | 0 | 7 | -4
O=c1[nH]c(=S)n(Cc2ccc(F)cc2)c(O)c1C=NCC1CCCO1 (configuration not stated) | -6 | 4 | 10 | 0 | -4 | -4
CCN1CCN(Cc2cc(Br)cc(OC)c2O)CC1 | 56* | 29 | -22 | 1 | -8 | -7
Oc1c(Br)cc(Br)cc1CN1CCN(Cc2ccccc2)CC1 | 16 | 21 | -11 | 0 | -7 | -6
Cc1cccc(CN2CCCC(C(=O)c3cccc(OC(C)C)c3)C2)n1 (configuration not stated) | 17 | 9 | -30 | 2 | -8 | -12
COC(=O)C1=C(c2cccc(OCc3ccccc3)c2)C[C@@H]2CC[C@H]1N2C(=O)NCc1ccc(F)cc1 | 38* | -2 | -34 | 0 | -6 | -13
O=C1Nc2ccc(Br)cc2C(c2ccc(Cl)cc2)=NC1O (configuration not stated) | 2 | 9 | 9 | 23* | 13 | 11
CCOC(=O)c1c(C)[nH]c(C(=O)C(C)N2CCCC2)c1C (configuration not stated) | -6 | 5 | 5 | 0 | -14 | -16
CN(C)CC#CCC(O)(c1ccccc1)C1CCCC1 (configuration not stated) | 99* | -10 | -28 | 0 | 25* | -7
Fc1ccc(CCNCc2ccc(Br)cc2)cc1 | -3 | 41* | 3 | 4 | -15 | -9
SMILES | M1 antag | M1 PAM parental | M1 PAM | M1 ag parental | CHO-K1 Ca antag | CHRM1 agonist
Cc1ccccc1N1C(=O)NC(=O)/C(=C/c2ccc(N3CCOCC3)o2)C1=O | -16 | -20 | 13 | 3 | 7 | 3
C=CCn1c(O)c(C(CC)=NCc2ccco2)c(=O)[nH]c1=O | -10 | 26 | 9 | 1 | -13 | -3
CC1C2Cc3ccc(O)cc3[C@]1(C)CCN2CCc1ccccc1 (some centres not stated) | 15 | 4 | -21 | 2 | -25 | -12
N#CC(C#N)=NNc1ccc(-n2ccc(C(F)(F)F)n2)cc1 | 31 | -3 | -7 | 15 | 22 | 9
CCOC(=O)CC(SP1(=S)OCC2(CC=CCC2)CO1)C(=O)OCC (configuration not stated) | 24* | -6 | -21 | 10 | -1 | 1
O=C1NC(=O)C(Cc2ccccc2)(Cc2ccccc2)C(=O)N1Cc1ccccc1 | -3 | 14 | 20 | 0 | -14 | 11
CCOC(=O)c1cccc(C2=C(CNC(C)=O)[C@H]3CC[C@@H](C2)N3Cc2ccccc2)c1 | 31* | -13 | -15 | -1 | 17 | -7
Cc1nc2ccccc2c(=O)n1-c1cc([N+](=O)[O-])cc([N+](=O)[O-])c1 | -11 | -2 | 3 | 2 | -8 | 0
C(#CCN1CCCCC1)COCc1ccccc1 | 16 | 10 | -5 | 2 | -3 | -6
CCN1CCc2ccccc2C1 | -4 | 11 | 3 | 1 | -4 | -4
